{
  "source": "PubChem BioAssay (NCATS)",
  "note": "Results filed as inconclusive are left out. Values without a mark were called inactive. The source made the active and inactive calls. Calls come from the whole dose curve; as a rule, active = well fitted inhibition curve with a large enough effect; inconclusive = small, poorly fitted or top-dose-only effect; inactive = no such curve, though single readings can be large or run the other way. % is set by controls: 0 for no effect and ±100 for the full control effect; potency is the fitted concentration of half-maximal effect.",
  "data": [
    {"tested_on": "Zika virus NS2B-NS3 protease (unlinked complex)", "test": "Primary screen GU Rhodamine qHTS for Zika virus inhibitors: Unlinked NS2B-NS3 protease assay (AID 1347159); note: nearly all actives have a fitted effect of over 60% in size", "conditions": "Recombinant ZIKV NS2B-NS3 protease, Rhodamine110 substrate fluorescence; series mostly up to 107 µM", "how_it_was_run": "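Noncovalent NS2B hydrophilic domain–NS3 protease domain complex (25 nM) preincubated 15 min at room temperature with compounds (up to 114 microM) in 10 mM Tris-HCl pH 8.0, 0.01% Tween 20; 1.5 microM Rhodamine110 substrate added, fluorescence change over 15 min fitted to Hill equation.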", "values": [
      {"smiles": "C=CC1(C)C=C2C(O)CC3C(C)(C(=O)O)CCCC3(C)C2CC1", "note": "(centres undefined)", "Potency": "11.2 µM (active)"},
      {"smiles": "C=CC(C)(O)CC/C=C(\\C)C(=O)OC1CC2(C(=O)O)CCC3(C)C(=CCC4C5(C)CCC(OC6OC(COC7OCC(O)C(O)C7O)C(O)C(OC7OCC(O)C(O)C7O)C6OC6OC(CO)C(O)C(O)C6OC6OCC(O)C(O)C6O)C(C)(C)C5CCC43C)C2CC1(C)C", "note": "(centres undefined)", "activity change, negative = inhibition": "-12.7% [at 19.1 µM]"},
      {"smiles": "C=C(C)[C@@H](C)[C@H]1O[C@]23C[C@]4(CO2)C(CCC2[C@@]5(C)CC[C@H](O[C@@H]6OC[C@H](O)[C@H](O[C@@H]7O[C@H](CO)[C@@H](O)[C@H](O)[C@H]7O)[C@H]6O[C@@H]6O[C@@H](CO)[C@H](O)[C@H]6O)C(C)(C)C5CC[C@]24C)C3[C@@](C)(O)[C@@H]1OC(C)=O", "note": "(some centres undefined)", "Potency": "inactive"},
      {"smiles": "CC1(C)CCCC2(C)C1C(O)C=C(CO)C2(O)C(=O)O", "note": "(centres undefined)", "Potency": "inactive"},
      {"smiles": "COc1cc(C[C@H]2COC(=O)[C@@H]2Cc2ccc(O)c(OC)c2)ccc1O", "Potency": "35.5 µM (active)"},
      {"smiles": "C=CCc1ccc(O[C@@H]2O[C@H](CO[C@@H]3O[C@@H](C)[C@H](O)[C@@H](O)[C@H]3O)[C@@H](O)[C@H](O)[C@H]2O)cc1", "Potency": "inactive"},
      {"smiles": "C=C[C@H]1[C@H](O[C@@H]2O[C@H](CO)[C@@H](O)[C@H](O)[C@H]2O)OC=C2C(=O)OCC[C@]21O", "Potency": "35.5 µM (active)"},
      {"smiles": "CCCCN(CCCC)C(=O)CN1C[C@H](c2ccc3c(c2)OCO3)[C@@H](C(=O)O)[C@@H]1c1ccc(OC)cc1", "Potency": "28.2 µM (active)"},
      {"smiles": "CC1(C)CCC2(C(=O)OC3OC(COC4OC(CO)C(O)C(O)C4O)C(O)C(O)C3O)CCC3(C)C(=CCC4C5(C)CCC(O)C(C)(C(=O)O)C5CCC43C)C2C1O", "note": "(centres undefined)", "Potency": "inactive"}
    ]}
  ]
}
